The record followed here is the OligoGym collection.

Experiment in all cases: pooled miR-30 sensor sort-seq; sequence = guide strand
Common to all, as to details: shRNA

Test [1] concerns the target NLRP3.
The target of test [2] is NLGN1.
Test [3] has as its target NKPD1.
For test [4], the target named is NLRP2.
Test [5] concerns the target NMRAL1.
Test [6] addresses NPBWR1.
For test [7], the target named is NTRK3.
For test [8], the target named is NUDT18.
In test [9] the target is NUDT12.
Test [10] deals with NUDT17.
Note: reference of the scale not given here.

With TGTGATGACAACAACACCCGAT, in [1], the sensor-assay potency score (higher = more potent) was determined as 0.603.

Sequence AAGCTGTAGAACTTCTCGCAGT showed a sensor-assay potency score (higher = more potent) in test [1] of -0.94.

Sequence TTGGTATGAATGAATTTCGTGT had a sensor-assay potency score (higher = more potent) in [2] of -0.285.

With TCTCGCGGTACAACAGGTCGTC, the sensor-assay potency score (higher = more potent) in [3] was -0.615.

In turn, TTCGTCTTCAATATATACCTGC came in with a sensor-assay potency score (higher = more potent) in [4] of 0.466.

Take TTCTCTGTCTGACCCCTCGGGA: the sensor-assay potency score (higher = more potent) in test [1] is -1.19.

Sequence TTTCTCAGTATCAATAATCAGT yielded a sensor-assay potency score (higher = more potent) in test [4] of -0.723.

TATCTGAAACATTGCAACCAAC: the sensor-assay potency score (higher = more potent) in [2] was -1.43.

Consider TTACGAACAGGTGCTTGCCCAC, for which the sensor-assay potency score (higher = more potent) in test [3] was -0.968.

Sequence TAGCATTGGACTAATAGTCATT displayed a sensor-assay potency score (higher = more potent) in test [2] of -0.504.

TTGGCTTTCACTTCAATCCATT: the sensor-assay potency score (higher = more potent) in test [1] was -0.825.

For the sequence TTGGTCAACAAGTTCTTTGTAA, in test [2], the sensor-assay potency score (higher = more potent) turned out to be 0.00294.

In turn, TTGTTGTAGAGGTATACTGAGA displayed a sensor-assay potency score (higher = more potent) in [2] of -1.34.

As to TTGTCTAATTCCAACACCTGAA, the sensor-assay potency score (higher = more potent) in test [1] was -0.802.

Sequence TTACAAATAGAGATTCTCGAAA came in with a sensor-assay potency score (higher = more potent) in [1] of -0.224.

In turn, TCCTTTGCTGCCTTCTTCCTAG yielded a sensor-assay potency score (higher = more potent) in [5] of -1.25.

On to TACTTCTGCACCTTGCAGCCTC, for which the sensor-assay potency score (higher = more potent) in [5] is -0.418.

For the sequence ATCACCGCGTAGACAACTGGTA, the sensor-assay potency score (higher = more potent) in test [6] is -0.96.

With TAGACAGTGAGGGCAACACTGG, the sensor-assay potency score (higher = more potent) in [7] was -1.18.

The sequence TCTCTGTAGTGAACTTCCGGTA registered a sensor-assay potency score (higher = more potent) in test [7] of -0.729.

Regarding ATCACTGTGATCTCGGCCCAGG, in test [8], the sensor-assay potency score (higher = more potent) is -0.975.

In [9], TTAAATATGTAAATCTGCCTGG showed a sensor-assay potency score (higher = more potent) of 0.199.

In test [7], TAGAACTTGACAATGTGCTCAT registered a sensor-assay potency score (higher = more potent) of 0.762.

TCCTCCATCACCTTCCACCAAG returned a sensor-assay potency score (higher = more potent) in [8] of -1.79.

Turning to TTAGCAAGACAGTCTTGTCGCT, the sensor-assay potency score (higher = more potent) in test [10] amounted to 0.135.

TTCACTAGCAGATTCGCTCCAA gave a sensor-assay potency score (higher = more potent) in test [7] of 0.574.

For the sequence AGCAAGACAGTCTTGTCGCTGG, the sensor-assay potency score (higher = more potent) in test [10] is -0.353.

For the sequence TAATAGTATGCTTTTCTCCTTC, the sensor-assay potency score (higher = more potent) in test [9] was 0.381.

On to TTGACAGGTTTATATAACGCAA, for which the sensor-assay potency score (higher = more potent) in test [7] is -0.787.

TTAACTTGGCAATATCTCCTTC yielded a sensor-assay potency score (higher = more potent) in test [9] of 0.732.

As to TTCCACTGCAAGGACAGAGGGT, in test [10], the sensor-assay potency score (higher = more potent) was -0.741.

Consider TAGAGCTCCATGTCCACGGCGT, for which, in test [7], the sensor-assay potency score (higher = more potent) stood at 0.00985.

For TAGCTCTTGGGGCAGAATGAGA, the sensor-assay potency score (higher = more potent) in test [8] is -1.69.

In test [7], TAGACATCTCTGGACATGCCGA displayed a sensor-assay potency score (higher = more potent) of -0.718.

As to TATATCTGTGTAGTTCAGCTGA, in test [9], the sensor-assay potency score (higher = more potent) was 0.275.

Sequence TGTTCCATTCTTCCTTTGCTGG showed a sensor-assay potency score (higher = more potent) in test [10] of -1.04.

Turning to TTGATCTCAGTCTTGCTGCAGA, in test [7], the sensor-assay potency score (higher = more potent) turned out to be 0.132.

Regarding TATATTGACAACTTAAAGGTAA, the sensor-assay potency score (higher = more potent) in [9] was -0.0673.

On to TTGAGGGCAAACTTGGTTCCAG, for which, in [10], the sensor-assay potency score (higher = more potent) was -0.0646.

With TAGTTCAACCAGGTGCAGGATG, the sensor-assay potency score (higher = more potent) in test [8] was -0.826.

TTAATGTGCTGCACATACGTGT came in with a sensor-assay potency score (higher = more potent) in [7] of 0.37.

With TTTGTAGATCTCCTTGATGTTC, the sensor-assay potency score (higher = more potent) in test [7] is -1.01.

In test [9], TTAATTTCTGTAGACACTGCTA came in with a sensor-assay potency score (higher = more potent) of 0.0613.

Take TTCTCGAAGCCCTCCGTCCAGC: the sensor-assay potency score (higher = more potent) in test [10] was -1.17.

With TTACTCAGCAACGTGCTCCTCC, the sensor-assay potency score (higher = more potent) in [8] worked out at 0.514.

TTGTCCTCTGCCATGGTTGGGA returned a sensor-assay potency score (higher = more potent) in [10] of -0.492.

For the sequence TATTATTACATTCATTTCCAGT, the sensor-assay potency score (higher = more potent) in test [9] was -0.883.

On to TTGATCTCCACCACCAAGTGGT, for which the sensor-assay potency score (higher = more potent) in test [8] is 0.0788.

In the case of TAGCAAGACAGTCTTGTCGCTG, the sensor-assay potency score (higher = more potent) in test [10] was -0.0193.

Regarding TTTCTCTAGAATCTTACTGATT, in test [9], the sensor-assay potency score (higher = more potent) is -0.991.

In test [8], ACTAACACCCACACTGTCTGGG gave a sensor-assay potency score (higher = more potent) of -0.0585.

TAAGCTGCACTTTTACACGGTG returned a sensor-assay potency score (higher = more potent) in [10] of -0.247.

Turning to TAGTAAATTAGCTATATGCTTA, the sensor-assay potency score (higher = more potent) in [9] is -0.516.

In test [9], TTTTGCTTTCTCTAGAATCTTA showed a sensor-assay potency score (higher = more potent) of 0.0347.

With TTGTGGGTCACAGTGATAGGAG, in test [7], the sensor-assay potency score (higher = more potent) is -0.852.

Consider TTTGGGTTTGGTTGGATCCGGG, for which the sensor-assay potency score (higher = more potent) in [10] is -0.403.

As for TCTCTGTCCCATCCTCTGCGGC, the sensor-assay potency score (higher = more potent) in test [10] is -1.35.

Turning to ATACAGAACAATGTGATGGTAT, the sensor-assay potency score (higher = more potent) in test [10] stood at 0.6.

The sequence TTTAACATTATGAAAACCTGGA yielded a sensor-assay potency score (higher = more potent) in test [9] of 0.224.

In the case of TTCATTCCAAATTTGGACCGTC, the sensor-assay potency score (higher = more potent) in [7] worked out at 0.838.
